Measurements from the supplement of paper PMC6555819.

What was measured:
Assay in all cases: PBM binding z-score (relative to random genomic background probes); higher = stronger binding; sequences stand for … in GC…GCGATTGACAGCGTAGAATGAAGG
[1] = test system: RARg:RXRa (NR concentration 270 nM, RXRa partner concentration 90 nM)
Outline: (§1)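 Binding buffer was PBS pH 7.4 with 2% milk, 0.02% Triton X-100, 1 mM DTT, 0.2 mg/mL BSA and 0.4 mg/ml salmon testes DNA. In it, ligand-free nuclear receptor dimers were incubated 1 h on custom Agilent 4×180K protein-binding microarrays carrying double-stranded probes. Antibodies against each partner (one per run) detected binding, and z-scores were calculated against random background probes after regression normalization of scanned fluorescence.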

[2] = test system: RARg homodimer (NR concentration 270 nM)
Outline: as §1

[3] = test system: RXRa DBDmut IVT, anti-RXR (DBD mutation: RXRa K156A/R161A, NR concentration 90 nM)
Outline: as §1

[4] = test system: RXRa homodimer (NR concentration 180 nM)
Outline: as §1

[5] = test system: THRa:RXRa (NR concentration 90 nM, RXRa partner concentration 90 nM)
Outline: as §1

[6] = test system: THRa homodimer (NR concentration 90 nM)
Outline: as §1

[7] = test system: VDR homodimer (NR concentration 270 nM)
Outline: as §1

Sequence	PBM binding z-score [1]	PBM binding z-score [2]	PBM binding z-score [3]	PBM binding z-score [4]	PBM binding z-score [5]	PBM binding z-score [6]	PBM binding z-score [7]
AATACAGGGTCATCGTACGCCAGAGTACGCACAG	5.65	4.81	3.46	6.92	3.87	1.73	4.17
CGTCAAAGATCAAGGTAACGTAACAGAAAGCAGC	0.224	0.612	-0.147	0.691	1.33	0.524	-0.275
TTACCAAGGTGAACGGTCGTTGATGCACGCCTTG	0.796	0.84	-0.078	1.24	1.93	0.872	-0.356
CGTCCAAGGTCATAGAGGTCAGTGAATGCCGAGT	7.06	7.75	4.4	7.55	4.38	3.51	7.8
CGCACTAGGTCATCCAGGACAGTGAATACATTGA	3.99	4.51	2.26	2.76	3.73	2.4	1.76
GTTACAGGGTCAAGGCCAGAGTACGCGTATTGAT	5.65	5.24	2.91	6.16	3.62	1.53	2.86
ATCAAAAGGTCGAGGTGAGTATAGAGAAAGGGAA	4.7	4.98	1.28	4.83	3.11	1.26	1.18
CGAACTAGGTCGAGGACAGTGAATCTCCGCACGC	0.749	1.36	0.54	0.381	2.11	1.45	0.0594
GCTAGTTGGTCAGTAAAATGTCACACACCGGTCG	0.584	0.697	0.121	0.272	-0.216	-0.123	0.162
CGTCCAAAGTCAAAGGTCAGTGAAGAGATGACGG	4.93	5	0.813	5.96	2.81	0.117	0.98
GATACAGGGTCAGCTACAGGCCAGAGTATGGAAA	5.37	4.29	1.25	4.23	2.83	0.162	0.801
ATATGTAGGTTAGGGTCAGTCAGAAAGTAGGGAA	3.08	3.14	1.04	3.37	3.32	2.69	1.79
CCGAATAGGTTACGAGGGGGCATTCAGTGCGAAT	3.99	2.87	1.75	3.03	4.03	0.692	3.51
CTATGTGGGTTAAGGGGGTCATTCAGTTTGAAAG	5.36	4.42	3.34	6.11	4.29	3.69	6.5
ACGCGGAGGACAAAGGTCAGAGCTACGCCAGTGA	6.23	5.34	0.687	5.4	3.38	0.463	0.908
CGTCAAAGTCCAAGGTAACGTAACAGAAAGCAGC	0.398	1.1	1.15	-0.0038	1.31	0.878	0.231
AGAATGAGGTCAAGATCAGGGAAACAGAATACAT	6.53	6.24	4.15	6.66	4.29	2.98	3.31
CGAACTAGGTCTAAGGACAGTGAAAGGCGACGTA	-0.0449	0.382	0.0916	0.0481	2.65	1.96	-0.112
TAGCCTAGGTCATTCAGGGGCCACTATAGAAAGC	6.46	4.76	1.94	3.21	3.89	1.05	1.92
ATCGAAAGGTCGAAGGTGAGCATACCCACCCGAA	4.35	3.86	0.654	5.22	2.36	0.23	0.602

Sequence	PBM binding z-score [1]	PBM binding z-score [2]	PBM binding z-score [3]	PBM binding z-score [4]	PBM binding z-score [5]	PBM binding z-score [6]	PBM binding z-score [7]
CGTCTAAGGTCATAGGAGGTCAGTGAAGACAGAT	7.35	7.8	4.42	7.22	5.51	4.81	4.89
CCTTACGGGTCACGTGGTTATAGCACGACGAGCG	5.5	5.1	1.32	6.08	3.04	0.0729	0.82
GGAACGAGGTCAAGTTGATAGCAGAGTTTGATGG	6.84	7.08	4.6	7.65	4.27	2.78	5.11
TGAATGAGGTTAAATATCAGGGAACGTGGCGTCG	2.18	1.43	1.95	2.84	2.38	0.583	1.02
AGTCAAAGTTCAGGACGACGTAACGTAAAGCACG	3.78	4.45	2.93	2.66	2.02	0.216	2.05
CCTAGTTGGTCAAGGTCACATACGCTATAGGTAC	4.18	4.37	2.21	3.89	3.96	3.88	3.56
TCTCGGAGGACACTAAAGGTCAGAGCTCGACATC	4.4	4.68	1.11	3.98	3.48	1.1	0.787
CCTTACGGGTCACTGACAGGTTATAGCGTTTGGA	5.75	4.55	1.73	5.06	2.76	0.417	1.2
TAGCCTAGGGCATTCAGGGGCCAGTATAGAAAGC	1.99	1.1	-0.766	0.0553	1.2	-0.586	-0.169
ATTTGTAGGTTACATCCGGGTCATTCAGGCTATG	4.18	2.41	1.3	3.47	3.85	3.39	4.18
CGTCCAAGGTCAGCGGGTCAGTGAAAGCGACGTG	6.32	6.61	2.67	4.98	3.74	2.34	1.76
TAGCCTAGGTCACATCGGGCCAGTATACGCTATA	4.02	4.72	0.602	3.09	4.5	1.15	0.412
CCAACTGGGCCAAAAAGGTCATTGATGCCGATAA	4.71	4.35	0.992	5.08	3.11	0.427	2.62
TCTGCTAGGTCAACGTTGGTCAGCTAATCTGCTA	3.78	4.83	1.06	2.32	3.21	0.755	-0.37
TCTGCTAGGTCAACGATGGTCAGTTAATCTGCTA	4.12	4.95	0.834	2.5	2.93	0.73	-0.183
TCTAGTTGGTCTAAGGTCACACACTCGAAATGCG	4.63	4.37	2.21	4.71	4.63	5.66	2.99
TGTCAATGTTCAAAGGTAACGTAAGTATCCACAC	0.811	0.759	-0.404	0.776	1.24	-0.064	-0.453
CAAACTAGGTCACCGAAAGGTCAAAGTCCGCATG	8.9	8.27	2.98	7.88	4.72	2.96	4.24
TGTCAACGTTCAAAGGTAACGTAAGTATCCACAC	1.28	1.09	-0.465	1.27	1.46	-0.221	-0.0342
TATACAAGGTCAAAGGCCAGAGTACGAATGTCGA	6.25	6.16	2.92	6.51	3.86	2.1	2.78

Sequence	PBM binding z-score [1]	PBM binding z-score [2]	PBM binding z-score [3]	PBM binding z-score [4]	PBM binding z-score [5]	PBM binding z-score [6]	PBM binding z-score [7]
AGCGAAAGGTCGAGGTGAGTATAGAGAAAGGGAA	4.32	4.24	0.946	4.46	2.89	0.747	0.467
CGTCCAAGGTCAATGCTAGATCAGTGAAAGCATT	5.61	5.86	3.56	4.83	3.51	1.97	2.34
AATACAGGGTAACTAGGCCAGAGTAGGTACGAAT	0.64	0.567	-0.0804	0.664	0.631	-0.0802	0.108
CGAACAAGGTCATCCAGGACAGTGAATACATTGA	6.28	6.49	4.2	6.46	4.53	3.3	4.92
CCTAGTGGGCCAAGGTCATTGATCAGTCAAAGCA	3.74	3.3	1.05	3.2	3.45	2.05	2.91
TCTAGTTGGTCACGGAGGACACACACGACGGGTA	1.55	2.32	0.501	0.864	1.83	1.27	0.76
TAGCCTAGGTCATGGGCCAGTGTACCACGCGAAC	4.41	4.65	0.252	3.76	3.13	1.23	0.706
CGTCCGAGGTCATAGGAGGTCAGTGAAGACAGAT	7.12	7.76	4.48	7.49	5.37	3.58	5.17
GGAACGAGGGCAAAGTTCATAGCATCTGTCGACG	5.71	3.92	3.54	6.27	3.03	0.017	4.43
CGAACTAGGTCATCCAGGTCAGTGAATACATTGA	4.85	5.61	2.52	3.47	4.21	2.83	3.77
AGAATGAGGTCATTAAGATCAGGGAATTGCGGTC	5.83	5.03	4.81	6.72	4.38	3.69	4.67
CCTACTGGGCCACTAAAGGTCATTGATTCAGTGA	4.48	4.5	0.757	4.87	3.61	0.905	2.62
GCTTACAGGTCAAAGGTTATAGCATGAATAGAAT	7.18	5.44	2.31	9.21	4.11	0.393	1.47
CGAACTAGGTCATCCAGGACCGTGAATACATTGA	3.95	4.72	2.15	2.82	3.12	0.969	0.996
CCGAGTAGGTTACTAGGGGGCATTCAGTGCGAAT	2.46	2.1	1.4	1.72	3.57	0.676	3.59
TGTATGAGGTTAAAGATCAGGGAACGTGGCGTCG	2.79	1.99	1.22	4.35	2.84	1.01	1.19
CCTCGGAGGACAACAGGAGGTCATAGCTGCCAGA	3.93	3.78	1.1	3.09	3.58	1.5	2.44
CCTTACGGGTCAAGGTTATAGCCCGGGTGGTACG	5.05	5.24	-0.0321	5.76	3.1	0.694	1.24
CCTACTGGGCCTAAGGTCATTGATTCCAATGCTC	3.16	2.83	1.17	3.44	3.88	4.55	2.68
CTCGAAAGGTCGTGCTCAGATGAGTATACCAAAC	4.06	3.84	1.66	4.62	2.22	-0.171	1.15
